Test results as given in PubChem BioAssay (EPA / NIEHS).
Activity calls are given as the source filed them. The calls were made as follows: active = hit-call score of the fitted dose curve at least 0.9, where 1 is the maximum; inactive = score below 0.9.

Experiment: APR_HepG2_p53Act_1hr: Apredica 1-hour HepG2 Assay for p53 Activation (AID 2282671)
Settings: high-content imaging, actives raise or lower the signal
Description: APR_HepG2_1hr is a cell-based, multiplexed-readout assay that uses HepG2, a human liver cell line, with measurements taken at 1 hour after chemical dosing in a 384-well plate.APR_HepG2_p53Act_1hr is one of 10 assay component(s) measured or calculated from the APR_HepG2_1hr assay. It is designed to make measurements of dna content, a form of viability reporter, as detected with fluorescence intensity signals by HCS Fluorescent Imaging technology.Data from the assay component APR_HepG2_p53Act_1hr was analyzed into 1 assay endpoint. This assay endpoint, APR_HepG2_p53Act_1hr, was analyzed with bidirectional fitting relative to DMSO as the negative control and baseline of activity. Using a type of viability reporter, measures of protein for gain or loss-of-signal activity can be used to understand the signaling at the pathway-level as they relate to the gene TP53. Furthermore, this assay endpoint can be referred to as a primary readout, because this assay has produced multiple assay endpoints where this one serves a signaling function. To generalize the intended target to other relatable targets, this assay endpoint is annotated to the dna binding intended target family, where the subfamily is tumor suppressor.
Cells were treated with dimethyl sulfoxide (DMSO) as a solvent control at a final concentration of 0.5% v/v or with compounds in DMSO with a resulting final DMSO concentration of 0.5% v/v. Compound treatment was done at concentrations of 0.39, 0.78, 1.56, 3.12, 6.24, 12.5, 25, 50, 100, and 200 uM in duplicate on each plate. Cells were treated with compounds for 1, 24, or 72 hr. Carbonyl […] m-chloro-phenylhydrazone (CCCP) and taxol were used as positive controls for mitochondrial function and cytoskeletal stability, respectively; DMSO served as the negative control for this experiment. Cells were fixed by the direct addition of 50 uL formaldehyde in Hank's Balanced Salt Solution (HBSS) to a final concentration of 3.7%. After incubation in the fixation medium for 30 min at room temperature (293-298 K), cells were rinsed twice with HBSS and treated with cell permeabilization buffer (16 uL of 0.5% Triton X-100) for 10 min at room temperature (293-298 K) before labeling. For mitochondrial membrane potential and mitochondrial measurements, pre-fixed cells were incubated with 50 uL of MitoTracker Red CMXRos (Invitrogen) at a concentration of 250 nM for 30 min before fixation. In the remaining cases, post-fixed cells were labeled by incubation with a multiplexed mixture of primary antibodies in HBSS for 60 min at room temperature (293-298 K) to detect immunoreactivity of c-Jun (1:500), phospho-histone H3 (1:100), phospho-histone H2A.x (1:200), p53 (1:400), alpha-tubulin (1:200) and Hoechst 33342 (2 ug/mL). Cells were labeled for multiplexed imaging on two separate plates: a) Hoechst 33342, MitoTracker Red, phospho-histone H3, and alpha-tubulin, and b) Hoechst 33342, phospho-histone H2A.x, and c-Jun. A final rinse with HBSS (50 uL) was performed before analysis. The primary and secondary antibodies for the proteins were phospho-histone H3 (rabbit anti-phospho-histone H3 and FITC-donkey anti-rabbit IgG), phospho-histone H2A.x (mouse anti-phospho-histone H2A.x and FITC-donkey anti-mouse IgG), c-Jun (rabbit anti-phospho-c-Jun and Cy3-donkey anti-rabbit IgG), p53 (sheep anti-p53 and Cy5-donkey anti-sheep IgG), alpha-tubulin (mouse anti-alpha-tubulin and Cy5-donkey anti-mouse IgG). These antibodies are available as the CellCiphr HepG2 assay kit (Millipore).Digital images of each well were captured using a Cellomics ArrayScan VTI (Thermo Scientific Cellomics) (0.8 NA objective, 0.63x optical coupler, and XF-93 filter set) at 20x magnification. The images were acquired using the autofocus feature of the ArrayScan instrument, which entails the following steps. First, the camera focuses on channel 1 (Hoechst 33342), where nuclei are identified. Second, a Z offset of 1 um is used for capturing mitochondria (MitoTracker Red). […]

Row | SMILES | outcome
1 | COP(=S)(OC)Oc1ccc([N+](=O)[O-])cc1 | inactive
2 | O=C(O)C(F)(F)C(F)(F)C(F)(F)C(F)(F)C(F)(F)C(F)(F)C(F)(F)F | inactive
3 | CNC(=O)Oc1ccccc1OC(C)C | inactive
4 | CC1(C)C(C=C(Cl)Cl)C1C(=O)OC(C#N)c1ccc(F)c(Oc2ccccc2)c1 (stereo not given) | inactive
5 | ClC1C(Cl)C(Cl)C(Cl)C(Cl)C1Cl (stereo not given) | inactive
6 | CCc1ccc(C(=O)NN(C(=O)c2cc(C)cc(C)c2)C(C)(C)C)cc1 | inactive
7 | CCCN(CCOc1c(Cl)cc(Cl)cc1Cl)C(=O)n1ccnc1 | inactive
8 | COP(=S)(OC)Oc1ccc(SC)c(C)c1 | inactive
9 | CCS(=O)(=O)c1cccnc1S(=O)(=O)NC(=O)Nc1nc(OC)cc(OC)n1 | inactive
10 | CC(C)(C)C(O)/C(=C\c1ccc(Cl)cc1Cl)n1cncn1 (stereo not given) | inactive
11 | CC(C)N(C(=O)COc1nnc(C(F)(F)F)s1)c1ccc(F)cc1 | inactive
12 | Oc1ccc(Cl)cc1Cc1ccccc1 | inactive
13 | O=C(O)CCCOc1ccc(Cl)cc1Cl | inactive
14 | CN1CSC(=S)N(C)C1 | inactive
15 | O=C(O)COc1ccc(Cl)cc1Cl | inactive
16 | CC(C)(C)C(O)C(Oc1ccc(Cl)cc1)n1cncn1 (stereo not given) | inactive
17 | Cc1cc(C)nc(NC(=O)NS(=O)(=O)c2ccccc2C(=O)OC2COC2)n1 | inactive
18 | N#Cc1c(Cl)c(Cl)c(Cl)c(C#N)c1Cl | inactive
19 | CCC(C)(NC(=O)c1cc(Cl)c(C)c(Cl)c1)C(=O)CCl (stereo not given) | inactive
20 | CC[C@H](C)[C@H]1O[C@]2(C=C[C@@H]1C)C[C@@H]1C[C@@H](C/C=C(\C)[C@@H](O[C@H]3C[C@H](OC)[C@@H](O[C@H]4C[C@H](OC)[C@@H](O)[C@H](C)O4)[C@H](C)O3)[C@@H](C)/C=C/C=C3\CO[C@@H]4[C@H](O)C(C)=C[C@@H](C(=O)O1)[C@]34O)O2 (tested in a mixture with another compound) | inactive

Row | SMILES | outcome
21 | COC(=O)c1ccccc1S(=O)(=O)NC(=O)Nc1nc(C)nc(OC)n1 | inactive
22 | CCC(C)(C)C(=O)OC1=C(c2ccc(Cl)cc2Cl)C(=O)OC12CCCCC2 | inactive
23 | COc1cc(OC)nc(NC(=O)NS(=O)(=O)c2cc(NC=O)ccc2C(=O)N(C)C)n1 | inactive
24 | CC(C)OC(=O)Nc1cccc(Cl)c1 | inactive
25 | [2H]C1([2H])[n+]2ccccc2-c2cccc[n+]2C1([2H])[2H] | inactive
26 | COC(=O)c1ccccc1CS(=O)(=O)NC(=O)Nc1nc(OC)cc(OC)n1 | inactive
27 | COC(=O)c1ccccc1S(=O)(=O)NC(=O)N(C)c1nc(C)nc(OC)n1 | inactive
28 | O=C(Nc1ccccc1)Nc1cnns1 | inactive
29 | COc1nn(CSP(=S)(OC)OC)c(=O)s1 | inactive
30 | CC1(c2ccc(Oc3ccccc3)cc2)OC(=O)N(Nc2ccccc2)C1=O (stereo not given) | inactive
31 | CCN(CC)C(=O)SCc1ccc(Cl)cc1 | inactive
32 | O=[N+]([O-])c1c(Cl)c(Cl)c(Cl)c(Cl)c1Cl | inactive
33 | CCOc1nc(NC)nc(NC(=O)NS(=O)(=O)c2ccccc2C(=O)OC)n1 | inactive
34 | O=C1c2ccccc2C(=O)N1SC(Cl)(Cl)Cl | inactive
35 | OCCOc1ccccc1 | inactive
36 | C[C@H]1[C@H](c2ccc(Cl)cc2)SC(=O)N1C(=O)NC1CCCCC1 | inactive
37 | O=S(=O)(O)C(F)(F)C(F)(F)C(F)(F)C(F)(F)C(F)(F)C(F)(F)C(F)(F)C(F)(F)F | inactive
38 | Oc1cc(Cl)ccc1Oc1ccc(Cl)cc1Cl | inactive
39 | CCOCN(C(=O)CCl)c1c(C)cccc1CC | inactive
40 | O=S1OCC2C(CO1)C1(Cl)C(Cl)=C(Cl)C2(Cl)C1(Cl)Cl (stereo not given) | inactive
